These results are taken from PubChem BioAssay.

Calls of active or inactive are those of the source.

Assay [1] is described as follows: binders of probe aFSTL3 on microarray, primary screen, stem cell growth factor project, biochemical, small-molecule microarray, fluorescence 635/667 (AID 1064).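 Also: measures binding of the biotinylated anti-FSTL3 antibody to printed compounds.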 To be noted: higher = more signal.
Assay [2] in a line: binders from COS7 lysate, DM2A8 probe, primary screen, torsin A project, cell lysate, small-molecule microarray, fluorescence 635/667 (AID 1065). To be noted: higher = more signal, COS7 lysate expressing mutant human TOR1A.
The nature of assay [3]: binders of probe aFGF2 on microarray, primary screen, stem cell growth factor project, biochemical, small-molecule microarray, fluorescence 635/667 (AID 1067).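 Also: measures binding of biotinylated aFGF2 protein to printed compounds on slides; z-score merges feature fluorescence and signal-to-noise across triplicate slides.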 To be noted: higher = more signal.
Assay [4] in a line: binders of probe aFGF10 on microarray, primary screen, stem cell growth factor project, biochemical, small-molecule microarray, fluorescence 635/667 (AID 1071).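 Also: score merges 667 nm spot intensity and signal to noise from triplicate slides.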 To be noted: higher = more signal.
Assay [5] has as its target Neurogenic locus notch homolog protein 2 (Homo sapiens) (UniProt Q04721). As to the kind of experiment: Notch2 binders on small-molecule microarrays, primary screen, biochemical, small-molecule microarray, 635 nm fluorescence, stem cell growth factors (AID 1073). To be noted: Notch2 binding, higher = more signal.
The target in assay [6] is Pro-neuregulin-1, membrane-bound isoform (Homo sapiens) (UniProt Q02297). As to the kind of experiment: NRG1 binders on small-molecule microarrays, primary screen, psychiatric disease protein project, biochemical, small-molecule microarray, fluorescence 635/667 (AID 1075).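 Also: score combines 667 nm spot fluorescence with signal to noise.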 To be noted: NRG1 binding, 635 nm fluorescence, higher = more signal.
Pro-neuregulin-1, membrane-bound isoform (Homo sapiens), sequence (Q02297 whole entry, looked up, the tested form may be a part, canonical isoform): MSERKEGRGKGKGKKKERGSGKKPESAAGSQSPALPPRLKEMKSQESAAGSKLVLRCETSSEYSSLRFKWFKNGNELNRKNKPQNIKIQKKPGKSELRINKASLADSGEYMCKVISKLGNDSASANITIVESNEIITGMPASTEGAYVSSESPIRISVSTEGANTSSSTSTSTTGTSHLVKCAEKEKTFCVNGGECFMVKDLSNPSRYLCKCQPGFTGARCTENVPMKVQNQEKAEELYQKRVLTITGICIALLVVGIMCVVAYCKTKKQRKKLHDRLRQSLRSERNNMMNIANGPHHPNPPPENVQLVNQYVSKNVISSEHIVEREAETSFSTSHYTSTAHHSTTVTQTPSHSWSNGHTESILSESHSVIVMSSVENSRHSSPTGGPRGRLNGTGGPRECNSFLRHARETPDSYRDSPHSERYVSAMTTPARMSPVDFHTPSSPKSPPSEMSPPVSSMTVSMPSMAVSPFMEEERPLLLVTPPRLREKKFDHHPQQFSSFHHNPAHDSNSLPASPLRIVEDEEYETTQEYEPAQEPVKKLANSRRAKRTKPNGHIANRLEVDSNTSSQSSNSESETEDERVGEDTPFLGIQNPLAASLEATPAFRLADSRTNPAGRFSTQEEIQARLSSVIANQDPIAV
Assay [7] concerns Neuregulin-1 EGF-like domain. Nature of the assay: binders of neuregulin-1 EGF-like domain, primary screen, biochemical, small-molecule microarray, 635 nm fluorescence (AID 1081).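 Also: binding of the protein to compounds printed on small-molecule microarray slides.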 To be noted: small-molecule microarray binding, higher = more signal.
A short description of assay [8]: FRG1 promoter luciferase signal modulators, primary screen, FRG1 inhibition for FSHD, cell-based, C2C12 myotubes, firefly/Renilla luciferase, luminescence (AID 1084). To be noted: higher = more signal, called active from +8 up or from −8 down.
Assay [9] can be described thus: binders of probe aFST on microarray, primary screen, stem cell growth factor project, biochemical, small-molecule microarray, fluorescence 635/667 (AID 1086).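 Also: score merges 667 nm fluorescence with signal-to-noise of each printed compound spot.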 To be noted: higher = more signal.
A short description of assay [10]: binders of probe aHhip on microarray, primary screen, stem cell growth factor project, biochemical, small-molecule microarray, fluorescence 635/667 (AID 1087).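 Also: score merges spot fluorescence at 667nm with spot signal to noise ratio.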 To be noted: higher = more signal.
Assay [11] deals with PRMT1 (protein arginine N-methyltransferase 1). Nature of the assay: PRMT1 binders on small-molecule microarrays, primary screen, biochemical, small-molecule microarray, 635 nm fluorescence (AID 1088).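 Also: binding of Prmt1 protein to compounds spotted on small-molecule microarray slides.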 To be noted: small-molecule microarray binding, higher = more signal.
Assay [12] is described as follows: yeast growth modulation, basal conditions, primary screen, YJM789 clinical isolate, OD600, 24 h (AID 1089).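 Also: growth of clinical yeast isolate S. cerevisiae YJM 789 seeded 1000 cells per well; test concentration not given here.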 To be noted: S. cerevisiae YJM789 growth, higher = more signal, called active from +8 up or from −8 down.
Assay [13] can be described thus: fission yeast growth modulation, primary screen, strain 972, OD600, 24 h, no modulator (AID 1090).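 Also: basal condition with compound alone and no growth modifier present; test concentration not given here.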 To be noted: S. pombe 972 growth, higher = more signal, called active from +8 up or from −8 down.
Assay [14] is described as follows: S. cerevisiae growth modulation with rapamycin, primary screen, strain BY4716, OD600, 96 h (AID 1091). Also: test concentration not given here. To be noted: higher = more signal, called active from +8 up or from −8 down.
Assay [15] concerns the target Torsin-1A-interacting protein 2 (Homo sapiens) (UniProt Q8NFQ8). As to the kind of experiment: LULL1 binders on small-molecule microarray, primary screen, cell lysate, human LULL1 lysate, 635/667 nm fluorescence (AID 1092).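 Also: probe is lysate of COS7 cells overexpressing human LULL1; score merges per-feature 667 nm fluorescence with signal-to-noise.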 To be noted: hLULL1 lysate binding, 635 nm fluorescence, higher = more signal.
The nature of assay [16]: E. coli growth modulation, two-sided OD650, primary screen, E. coli filamentation project, strain DRC41, 24 h (AID 1093).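 Also: MC1000 strain lacking acrAB efflux and sulA so SOS filamentation is blocked; test concentration not given here.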 To be noted: OD650, 24 h, higher = more signal, called active from +8 up or from −8 down.
Assay [17] in a line: small-molecule microarray binders of probe aLefty2, primary screen, biochemical, biotinylated probe, 635/667 nm fluorescence (AID 1094).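 Also: score merges spot fluorescence near 667 nm with spot signal-to-noise ratio.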 To be noted: higher = more signal.
Assay [18] concerns Noggin (protein binding on small-molecule microarray). As to the kind of experiment: Noggin binders on small-molecule microarray, primary screen, biochemical, 635/667 nm fluorescence (AID 1095).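 Also: score merges 667 nm feature fluorescence with signal to noise over triplicate slides.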 To be noted: 635 nm fluorescence, higher = more signal.
Assay [19] concerns the target Neurogenic locus notch homolog protein 3 (Homo sapiens) (UniProt Q9UM47). As to the kind of experiment: NOTCH3 binders on small-molecule microarray, primary screen, biochemical, 635/667 nm fluorescence (AID 1096). To be noted: NOTCH3 binding, 635 nm fluorescence, higher = more signal.
Assay [20] can be described thus: small-molecule microarray binders of probe aEGFR, primary screen, biochemical, biotinylated probe, 635/667 nm fluorescence (AID 1097).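 Also: probe is a biotinylated anti-EGFR antibody binding compounds printed on slides; score combines fluorescence near 667 nm and signal to noise of each spot.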 To be noted: higher = more signal.

Neurogenic locus notch homolog protein 3 (Homo sapiens), sequence (Q9UM47 whole entry, looked up): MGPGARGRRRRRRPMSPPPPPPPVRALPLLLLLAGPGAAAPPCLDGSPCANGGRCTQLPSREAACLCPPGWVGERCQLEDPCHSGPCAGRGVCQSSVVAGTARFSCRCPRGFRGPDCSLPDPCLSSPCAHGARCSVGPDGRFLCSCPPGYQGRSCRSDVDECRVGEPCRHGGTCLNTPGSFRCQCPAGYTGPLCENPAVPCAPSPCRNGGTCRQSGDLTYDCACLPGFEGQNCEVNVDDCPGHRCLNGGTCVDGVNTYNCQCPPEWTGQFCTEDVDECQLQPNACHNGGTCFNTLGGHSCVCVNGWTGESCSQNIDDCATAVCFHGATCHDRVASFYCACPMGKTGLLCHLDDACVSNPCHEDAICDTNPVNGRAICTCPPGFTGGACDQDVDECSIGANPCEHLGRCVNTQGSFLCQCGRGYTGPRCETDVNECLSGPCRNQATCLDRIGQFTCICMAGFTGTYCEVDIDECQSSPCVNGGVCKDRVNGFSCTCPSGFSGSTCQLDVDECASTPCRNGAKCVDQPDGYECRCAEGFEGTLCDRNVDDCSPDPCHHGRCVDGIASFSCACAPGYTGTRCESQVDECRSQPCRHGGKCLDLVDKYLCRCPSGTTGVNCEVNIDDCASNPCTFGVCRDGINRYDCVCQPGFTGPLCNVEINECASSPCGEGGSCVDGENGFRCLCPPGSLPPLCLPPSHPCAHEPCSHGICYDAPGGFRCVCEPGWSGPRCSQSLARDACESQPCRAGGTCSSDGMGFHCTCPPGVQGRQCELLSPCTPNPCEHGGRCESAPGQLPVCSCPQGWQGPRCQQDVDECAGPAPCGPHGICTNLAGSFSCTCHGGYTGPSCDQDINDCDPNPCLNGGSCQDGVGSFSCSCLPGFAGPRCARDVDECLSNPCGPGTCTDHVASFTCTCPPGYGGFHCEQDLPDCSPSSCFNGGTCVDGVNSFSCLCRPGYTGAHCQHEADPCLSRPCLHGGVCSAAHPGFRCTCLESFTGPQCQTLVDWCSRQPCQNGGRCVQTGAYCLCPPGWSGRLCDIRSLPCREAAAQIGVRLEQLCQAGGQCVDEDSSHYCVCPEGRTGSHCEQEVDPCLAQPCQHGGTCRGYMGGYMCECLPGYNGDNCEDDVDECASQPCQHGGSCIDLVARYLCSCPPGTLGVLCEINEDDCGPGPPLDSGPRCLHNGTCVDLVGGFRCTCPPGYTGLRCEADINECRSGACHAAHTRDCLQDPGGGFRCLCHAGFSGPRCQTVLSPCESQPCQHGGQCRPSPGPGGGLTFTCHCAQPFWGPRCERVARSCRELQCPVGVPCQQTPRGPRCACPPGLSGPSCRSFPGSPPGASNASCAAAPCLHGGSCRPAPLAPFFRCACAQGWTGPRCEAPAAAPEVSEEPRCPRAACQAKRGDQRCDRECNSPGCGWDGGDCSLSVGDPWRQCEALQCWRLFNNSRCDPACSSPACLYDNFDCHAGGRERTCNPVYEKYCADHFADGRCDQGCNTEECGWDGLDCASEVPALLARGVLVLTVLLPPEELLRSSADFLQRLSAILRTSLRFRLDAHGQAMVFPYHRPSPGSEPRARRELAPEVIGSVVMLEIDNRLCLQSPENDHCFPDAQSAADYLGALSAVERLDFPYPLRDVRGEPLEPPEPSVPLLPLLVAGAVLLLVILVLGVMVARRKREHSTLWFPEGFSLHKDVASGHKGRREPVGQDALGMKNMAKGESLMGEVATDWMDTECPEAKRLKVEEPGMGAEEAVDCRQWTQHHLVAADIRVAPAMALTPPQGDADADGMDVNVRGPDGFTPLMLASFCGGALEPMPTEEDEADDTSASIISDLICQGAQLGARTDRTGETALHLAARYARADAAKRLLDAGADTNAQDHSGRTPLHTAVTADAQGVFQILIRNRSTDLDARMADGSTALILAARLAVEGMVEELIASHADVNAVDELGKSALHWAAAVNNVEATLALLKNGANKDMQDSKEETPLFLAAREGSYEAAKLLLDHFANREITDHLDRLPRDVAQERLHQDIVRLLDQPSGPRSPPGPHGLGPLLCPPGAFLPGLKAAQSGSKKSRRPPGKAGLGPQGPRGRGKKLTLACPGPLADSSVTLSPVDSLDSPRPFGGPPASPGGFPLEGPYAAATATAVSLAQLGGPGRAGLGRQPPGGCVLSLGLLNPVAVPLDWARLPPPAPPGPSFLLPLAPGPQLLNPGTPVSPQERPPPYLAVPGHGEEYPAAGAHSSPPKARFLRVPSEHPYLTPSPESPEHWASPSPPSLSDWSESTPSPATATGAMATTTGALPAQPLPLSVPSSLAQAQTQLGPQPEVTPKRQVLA
Torsin-1A-interacting protein 2 (Homo sapiens), sequence (Q8NFQ8 whole entry, looked up): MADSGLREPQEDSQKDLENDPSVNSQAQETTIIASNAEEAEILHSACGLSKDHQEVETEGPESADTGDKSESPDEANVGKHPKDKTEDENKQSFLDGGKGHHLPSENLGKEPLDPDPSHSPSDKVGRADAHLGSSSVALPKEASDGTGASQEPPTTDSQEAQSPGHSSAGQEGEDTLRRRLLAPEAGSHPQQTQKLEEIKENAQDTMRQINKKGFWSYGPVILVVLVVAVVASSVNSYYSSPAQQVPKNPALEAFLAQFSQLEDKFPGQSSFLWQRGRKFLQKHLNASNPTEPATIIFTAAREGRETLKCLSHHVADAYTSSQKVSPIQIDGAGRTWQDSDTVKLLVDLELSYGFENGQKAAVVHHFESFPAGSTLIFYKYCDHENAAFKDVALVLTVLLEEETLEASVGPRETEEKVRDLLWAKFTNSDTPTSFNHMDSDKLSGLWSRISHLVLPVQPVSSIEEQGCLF

For `CC(C)(C)OC(=O)CC[C@@]1(C(=O)NCC(O)CO)N=C(c2ccc(OCCCO)cc2)O[C@@H]1c1ccccc1` (stereo not given in full), the composite z-score in assay [1] is 0.222; in assay [2], 1.68; in assay [3], -0.11; in assay [4], 0.0407; in [5], 0.739; in assay [6], 1.8. The composite z-score stood at 1.35 in assay [7]; 0.74 in assay [9]; 0.12 in [10]; 1.46 in assay [11]; 3.77 in assay [15]; 0.0689 in assay [17]. Also, the values for the composite z-score in assay [18], in assay [19] and in assay [20] were -0.364, 0.356 and -0.071, respectively. In addition, the z-score in assay [8] was 1.74 (inactive); in [12], 0.531 (inactive); in assay [13] it was 0.18 (inactive); in [14], 0.375 (inactive); in [16], -0.103 (inactive).

As for `CN(C)CCCN1C(=O)[C@@]2(c3ccc([N+](=O)[O-])cc3)CC(=O)N(C3CCCCC3)[C@@H]2c2ccc(CO)cc21`, the composite z-score in assay [1] is -0.363; in [2], -0.0124; in [3] it was -0.107; in assay [4], 0.251; in assay [5] it was 0.166; in assay [6] it was -0.483. For the same compound, the composite z-score in assay [7] was -1.19; in assay [9] it was 0.161; in assay [10], -0.353; in [11], -0.282; in assay [15], -0.933; in assay [17] it was -0.142. For the same compound, the composite z-score in assay [18] was -0.233; in assay [19], -0.0488; in assay [20] it was -0.103. In addition, the z-score in assay [8] is 1.19 (inactive); in [12] it was -1.34 (inactive); in [13], -1.09 (inactive); in assay [14] it was -2.61 (inactive); in assay [16] it was -1.22 (inactive).

Consider `CS(=O)(=O)CCOC(=O)C1=CC(c2ccc(CO)cc2)=CC(c2cccs2)N(Cc2cccc(OC(F)(F)F)c2)C=C1C(=O)OCCS(C)(=O)=O` (stereo not given), for which the composite z-score in assay [1] was -0.398; in assay [2], 0.405; in assay [3], 0.024; in assay [4], 0.708; in assay [5], 1; in [6], 1.63. For the same compound, the composite z-score in [7] was 0.999; in [9], 1.14; in [10] it was 0.0139; in assay [11] it was 1.34; in assay [15], 3.12; in assay [17] it was -0.0833. The composite z-score in [18] is 0.333; in assay [19], 0.856; in [20], -0.0688. The z-score is 0.371 (inactive) in assay [8]; -0.246 (inactive) in assay [12]; -3.38 (inactive) in assay [13]; 2.41 (inactive) in [14]; -0.575 (inactive) in assay [16].

As for `COc1ccc([Si](C)(C)[C@@H]2[C@@H](CCn3cc([C@H](O)c4ccccc4)nn3)O[C@]3(C(=O)N(C)c4ccccc43)[C@H]2C)cc1`, the composite z-score in assay [1] is -0.266; in [2], 0.356; in assay [3] it was -0.0468; in assay [4] it was 0.181; in assay [5], 0.0572; in assay [6], 0.0939. The composite z-score in assay [7] is 0.448; in [9] it was -0.108; in [10] it was -0.391; in assay [11], 0.384; in [15], 1.96; in assay [17] it was -0.166. The composite z-score is -0.133 in assay [18], -0.0523 in assay [19] and -0.0828 in [20]. For the same compound, the z-score in [8] was -1.31 (inactive); in assay [12], -0.842 (inactive); in [13], 0.324 (inactive); in assay [14], -0.112 (inactive); in [16], -0.036 (inactive).

Turning to `COc1ccc(C#Cc2ccc3c(c2)[C@]2(C(=O)N3)[C@H](C(=O)N3CCN(c4ncccn4)CC3)[C@H]3C(=O)O[C@H](c4ccccc4)[C@H](c4ccccc4)N3[C@@H]2c2ccc(O)cc2)cc1`, the composite z-score is -0.092 in assay [1]; 0.308 in assay [2]; -0.232 in assay [3]; 0.207 in assay [4]; 0.871 in assay [5]; 1.19 in [6]. The composite z-score is 1.17 in assay [7]; 0.234 in assay [9]; -0.353 in [10]; 1.56 in assay [11]; 2.33 in assay [15]; 0.0897 in assay [17]. The results for the composite z-score in [18], in assay [19] and in assay [20] were 0.496, 0.853 and -0.0573, respectively. The z-score in assay [8] was 0.437 (inactive); in assay [12] it was 0.77 (inactive); in [13], 0.86 (inactive); in [14], 1.17 (inactive); in assay [16], -0.459 (inactive).

In the case of `O=c1cccc(-c2ccccc2)o1`, the composite z-score in assay [1] is -0.0048; in [2] it was -0.313; in assay [3], -0.0996; in assay [4], 0.062; in assay [5] it was 0.197; in assay [6] it was -0.356. Besides, the composite z-score in assay [7] was 0.811; in [9] it was -0.0103; in assay [10], 0.113; in [11], -0.159; in assay [15], -0.568; in [17], -0.18. Besides, the results for the composite z-score in assay [18], in [19] and in assay [20] were -0.124, -0.435 and -0.136, respectively. Moreover, the z-score in [8] is 2.03 (inactive); in assay [12], -1.42 (inactive); in [13], -3.79 (inactive); in assay [14] it was -0.482 (inactive); in [16], -0.528 (inactive).

For the compound `[N-]=[N+]=Nc1ccccc1[C@@H]1OC(c2ccc(OCCCO)cc2)=N[C@]1(CCS(=O)(=O)c1ccccc1)C(=O)N1CCCCC1`, the composite z-score in assay [1] turned out to be 1.78; in assay [2] it was 1.25; in assay [3], 0.206; in assay [4], 0.77; in [5], 1.6; in [6], 1.37. Besides, the composite z-score in assay [7] is 1.29; in assay [9], 1.18; in [10], -0.249; in [11], 1.56; in [15] it was 2.83; in assay [17] it was 0.799. For the same compound, the composite z-score in assay [18] amounted to 0.237; in [19] it was 1.05; in assay [20], 0.292. Further, the z-score in [8] is -1.72 (inactive); in assay [12] it was 0.436 (inactive); in assay [13], 1.15 (inactive); in [14] it was 2.83 (inactive); in assay [16], 0.106 (inactive).

With `COC(=O)[C@@]1(Cc2ccc(OC)cc2)[C@H]2c3cc(C(=O)N(C)C)n(Cc4ccc(OC)c(OC)c4)c3C[C@H]2CN1C(=O)c1ccccc1`, the composite z-score in assay [1] is 0.42; in assay [2], 0.796; in assay [3], -0.0824; in assay [4], 0.336; in assay [5], 1.73; in assay [6] it was 1.86. In addition, the composite z-score in assay [7] stood at 1.28; in [9], 1.39; in assay [10], 0.525; in assay [11], 1.58; in assay [15], 3.65; in assay [17], 0.401. Further, the composite z-score in assay [18] is -0.356; in [19], 1.03; in assay [20] it was 0.288. The z-score is 0.889 (inactive) in assay [8]; 1.04 (inactive) in [12]; 2.35 (inactive) in [13]; 4.24 (inactive) in assay [14]; -0.841 (inactive) in assay [16].

For `C=C(C(=O)CC[C@@H](OC(=O)c1cccnc1)c1ccc(CO)o1)C(C)C`, the composite z-score was -0.35 in assay [1]; 0.328 in [2]; -0.019 in assay [3]; 0.715 in assay [4]; 0.29 in assay [5]; 1.08 in assay [6]. Besides, the composite z-score is 0.592 in assay [7]; 0.337 in [9]; 0.0373 in [10]; 1.54 in assay [11]; 1.97 in assay [15]; -0.0415 in assay [17]. Also, the composite z-score in [18] was 1.53; in assay [19], 1.14; in assay [20] it was -0.0697. The z-score was 0.305 (inactive) in assay [8]; 0.813 (inactive) in assay [12]; -0.485 (inactive) in assay [13]; -0.0796 (inactive) in assay [14]; -0.601 (inactive) in [16].
